PubChem BioAssay (EPA / NIEHS)
Where “and” joins values, the source holds several entries; their conditions need not be identical. Identical values can stand only once. Inconclusive results are not listed. Calls of active or inactive are those of the source. How the source made its calls, unless noted: active means hit-call score of the fitted dose curve at least 0.9, where 1 is the maximum; inconclusive means response in the unintended direction; inactive means score below 0.9.

What was measured:
[1] = biological target: Estrogen receptor (Homo sapiens) (UniProt P03372); experiment: CCTE_Deisenroth_AIME_384WELL_LUC_Active: CCTE's 384-well Estrogen Receptor Transactivation Assay with AIME metabolic competence (ERTA luciferase; metabolism positive), Deisenroth Lab (AID 2284030)
In short: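 AIME metabolism-positive mode: chemicals 0.002 - 200 uM, 2 h with alginate-bound PB/BNF-induced rat S9 → medium to VM7Luc4E2 ERTA, 24 h → luciferase. Positive fit vs 17beta-estradiol; n=4 typical.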

[2] = CCTE_Deisenroth_AIME_384WELL_CTox_Active: Cytotoxicity Assessment (CTOX) in CCTE's 384-well Estrogen Receptor Transactivation Assay with AIME metabolic competence (metabolism positive), Deisenroth Lab (AID 2284037);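 further: chemicals first conditioned 2 h by alginate-bound induced rat liver S9 before cells; activity means signal loss indicating cell death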
In short: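 Chemicals pre-incubated 2 hours with alginate-immobilised phenobarbital/beta-naphthoflavone-induced male Sprague Dawley rat liver S9, then conditioned medium applied 24 hour to VM7Luc4E2 cells. Viability by fluorogenic protease substrate; 10-point series 0.002 - 200 uM.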

[3] = biological target: Estrogen receptor (Homo sapiens) (UniProt P03372); experiment: CCTE_Deisenroth_AIME_384WELL_LUC_Inactive: CCTE's 384-well Estrogen Receptor Transactivation Assay without AIME metabolic competence (ERTA luciferase; metabolism negative), Deisenroth Lab (AID 2284038);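 further: VM7Luc4E2 breast cells given medium preincubated 2 h with S9-free microspheres; hits raise estrogen receptor luciferase signal so potencies reflect agonists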
In short: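 Metabolism-negative mode: chemicals (10-point, 0.002–200 uM) held 2 h with alginate-water microspheres, then conditioned medium applied to VM7Luc4E2 cells for 24 h. Luciferase induction referenced to 17beta-estradiol.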

[4] = CCTE_Shafer_MEA_dev_per_burst_spike_percent: CCTE's Neural Network Formation Assay for Percent of Spikes in a Burst, Shafer Lab (AID 2284032; active means hit-call score of the fitted dose curve at least 0.9, where 1 is the maximum; inactive means score below 0.9;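 on AC50: fitted as a decrease in burst spike percentage below DMSO baseline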)
In short: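 Rat primary cortical neurons on 16-electrode MEA wells, dosed from plating day 0 for 12 days with renewal on DIV 5 and 9; spikes-in-bursts percentage averaged over bursting electrodes, collapsed as AUC across days 5, 7, 9, 12; loss direction versus DMSO.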

[5] = CCTE_Shafer_MEA_acute_cross_correlation_area: CCTE's Neural Acute Assay for Area of Cross Correlation, Shafer Lab (AID 2284024; active means hit-call score of the fitted dose curve at least 0.9, where 1 is the maximum; inactive means score below 0.9;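 further: rat primary cortical neuron networks on 48-well MEA at DIV 13 or 15 with 40 min exposure; area under pooled inter-electrode spike cross-correlation near zero lag as percent change from own baseline; curves fitted for loss of cross-correlation area so actives lower synchrony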)
In short: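 Plates equilibrated 20 min at 37 C, then 40 min baseline was recorded, compound was added (0.03-40 uM), and a further 40 min was recorded. Wells needed ≥10 active electrodes (≥5 spikes/min) on exposure day.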

[6] = CCTE_Shafer_MEA_acute_cross_correlation_HWHM: CCTE's Neural Acute Assay for Cross Correlation at Half Width at Half Maximum, Shafer Lab (AID 2284026; active means hit-call score of the fitted dose curve at least 0.9, where 1 is the maximum; inactive means score below 0.9;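 further: percent change per well from pre-dose baseline in spike cross-correlogram half width; hits are a decrease in cross-correlogram half width relative to DMSO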;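 on outcome: spontaneous network firing of rat primary cortical neurons on multiwell microelectrode arrays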)
In short: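 Rat cortical neuron cultures on microelectrode arrays were equilibrated 20 min at 37 C, recorded 40 min at baseline, then 40 min after compound addition (0.03-40 uM, ≥3 wells). Spikes were detected at 8x rms noise after 300-5000 Hz band-pass filtering.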

[7] = CCTE_Shafer_MEA_acute_synchrony_index: CCTE's Neural Acute Assay for Synchrony, Shafer Lab (AID 2284027; active means hit-call score of the fitted dose curve at least 0.9, where 1 is the maximum; inactive means score below 0.9;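 further: fitted for loss of signal so actives lower synchrony relative to DMSO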)
In short: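 Readout is percent change in the unitless network synchrony index (0 low, 1 high) between a 40-min baseline and a 40-min recording in compound. Cultures were primary rat cortical neurons on MEAs, treated at 0.03-40 uM on DIV 13 or 15.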

Sequence of Estrogen receptor (Homo sapiens) (P03372 whole entry, looked up): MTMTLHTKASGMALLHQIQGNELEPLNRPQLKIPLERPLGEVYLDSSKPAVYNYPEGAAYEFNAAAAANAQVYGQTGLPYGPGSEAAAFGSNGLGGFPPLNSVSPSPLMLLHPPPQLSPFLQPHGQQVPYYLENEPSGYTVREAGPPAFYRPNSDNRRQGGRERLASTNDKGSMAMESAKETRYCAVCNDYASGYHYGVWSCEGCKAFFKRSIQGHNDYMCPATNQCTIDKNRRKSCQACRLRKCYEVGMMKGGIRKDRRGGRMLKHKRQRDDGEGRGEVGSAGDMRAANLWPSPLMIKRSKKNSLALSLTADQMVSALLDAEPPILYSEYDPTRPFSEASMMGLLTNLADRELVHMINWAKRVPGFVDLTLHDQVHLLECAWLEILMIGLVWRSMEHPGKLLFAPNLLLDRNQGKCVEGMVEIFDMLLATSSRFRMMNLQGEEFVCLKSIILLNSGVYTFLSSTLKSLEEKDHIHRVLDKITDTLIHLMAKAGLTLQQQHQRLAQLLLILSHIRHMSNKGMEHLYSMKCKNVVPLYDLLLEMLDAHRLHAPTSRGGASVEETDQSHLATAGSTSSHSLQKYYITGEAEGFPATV

CCOC(N)=O
outcome [1]: inactive
outcome [2]: inactive
outcome [3]: inactive

CCOc1ccc2[nH]cc(C(=O)NCc3ccccc3)c(=O)c2n1
outcome [1]: inactive
outcome [4]: inactive
outcome [3]: inactive

CC(C)C(=O)Nc1ccc([N+](=O)[O-])c(C(F)(F)F)c1
outcome [5]: inactive
AC50 [6]: 5.73 µM (active)
outcome [7]: inactive

CCc1ccc(O)c(C(C)(C)C)c1
outcome [5]: inactive
outcome [6]: inactive
outcome [7]: inactive
outcome [2]: inactive

C=CCc1cc(S(=O)(=O)c2ccc(O)c(CC=C)c2)ccc1O
outcome [5]: inactive
outcome [6]: inactive
outcome [7]: inactive
AC50 [2]: 169 µM (active)

COc1cc(C(C)C)c2c(c1)S(=O)(=O)N(COc1cc(=O)n3cccc(OCCN4CCCCC4)c3n1)C2=O
outcome [5]: inactive
AC50 [6]: 7.59 µM (active)
AC50 [7]: 7.39 µM (active)

CC[C@H](C)C(=O)O[C@H]1C[C@H](O)C=C2C=C[C@H](C)[C@H](CC[C@@H](O)C[C@@H](O)CC(=O)O)[C@H]21
outcome [5]: inactive
outcome [6]: inactive
outcome [7]: inactive
AC50 [4]: 1.92 µM (active)

CCCCCCCC1CCC(=O)O1 (centres undefined)
outcome [5]: inactive
outcome [7]: inactive

NC(=O)NN=Cc1ccc([N+](=O)[O-])o1
AC50 [2]: 116 µM (active)

c1ccc2ncccc2c1
outcome [1]: inactive
outcome [3]: inactive

CC(C)CC(C)O (centres undefined)
outcome [1]: inactive
outcome [2]: inactive
outcome [3]: inactive

CCCC(CCC)C(=O)O
outcome [4]: inactive

OCC(CO)(CO)CO
outcome [1]: inactive
outcome [3]: inactive

O=C1CN(N=Cc2ccc([N+](=O)[O-])o2)C(=O)N1
outcome [1]: inactive
outcome [2]: inactive
outcome [3]: inactive

C[C@]12C=CC(=O)C=C1CC[C@H]1[C@@H]3C[C@@H](O)[C@](O)(C(=O)CO)[C@@]3(C)C[C@H](O)[C@@]12F
outcome [4]: inactive

FC(F)(F)COC(OCC(F)(F)F)OCC(F)(F)F
outcome [4]: inactive

CC(C)c1nnc2ccc(-c3ocnc3-c3cc(F)ccc3F)cn12
outcome [1]: inactive
outcome [3]: inactive

CC(=O)c1ccccc1
outcome [1]: inactive
outcome [2]: inactive
outcome [3]: inactive

Nc1ccn([C@@H]2O[C@H](CO)[C@@H](O)[C@@H]2O)c(=O)n1
AC50 [4]: 138 nM (active) and 298 nM (active)

FC(F)(F)C(F)(F)C(F)(F)C(F)(F)C(F)(F)C(F)(F)I
outcome [4]: inactive

OC(Cn1cncn1)(Cn1cncn1)c1ccc(F)cc1F
outcome [4]: inactive

COS(C)(=O)=O
outcome [1]: inactive
outcome [2]: inactive
outcome [3]: inactive

OCCC(F)(F)C(F)(F)C(F)(F)C(F)(F)F
outcome [4]: inactive

CCc1cccc(CC)c1N
outcome [1]: inactive
outcome [2]: inactive
outcome [3]: inactive

NNC(=O)c1ccncc1
outcome [4]: inactive

NC(=O)N1c2ccccc2C=Cc2ccccc21
outcome [4]: inactive

NCC(F)(F)C(F)(F)C(F)(F)C(F)(F)F
outcome [4]: inactive

CCn1nc(C)c2c1C(=O)NCC(c1ccc(O)cc1)=N2
outcome [1]: inactive
outcome [3]: inactive

Cn1cc[nH]c1=S
outcome [4]: inactive

O=C(Cl)C(F)(F)C(F)(F)C(F)(F)C(=O)Cl
AC50 [4]: 15 µM (active)

C[C@@H](Oc1ccc(CNC(=O)c2cccnc2Oc2ccc3c(c2)OCO3)c(F)c1)C(=O)O
outcome [1]: inactive
outcome [2]: inactive
outcome [3]: inactive

CCCCOC(=O)c1ccccc1
outcome [1]: inactive
outcome [2]: inactive
outcome [3]: inactive

OC(O)(C(F)C(O)(O)C(F)(F)F)C(F)(F)F
outcome [4]: inactive
